Screens from PubChem.
Compounds with a hit are over-represented: about 8% of the library has one in this group of screens.
MCF10A rerep: induces DNA re-replication in MCF 10a normal breast cells; MCF 10A DNA re-replication, Hoechst nuclear intensity, 48 h; Potency, µM (series often up to 46.1 µM), inactives show at the top dose activity, positive = re-replication, usual class: activators; 2.9% of 350,000 active; further: % of control where 0% means no effect; nearly all actives have a fitted effect of over 50% in size
SW480 rereplic: inducers of DNA re-replication in SW480 colon cancer cells; SW480 DNA re-replication, Hoechst DNA content imaging, 48 h; Potency, µM (highest dose often 46.1 µM), without a hit: at the top dose re-replication activation, most hits filed as activators; 1.8% of 340,000 active; AID 624297; further: % of control where 0% means no effect; nearly all actives have a fitted effect of over 55% in size
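250 cells/well; 23 nL cpd via pin tool; 48 hr, 37 C, 5% CO2; Hoechst 40 min; imager read of total nuclear intensity, ex 405/em 500-530 nm.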
HT1080 IDH1KD tx: HT-1080 IDH1 knockdown cell toxicity (counter line) | HT-1080 IDH1 knockdown viability, ATP luminescence, 48 h | Potency, µM (titrated, usually from 46.1 µM), without a hit: at the top dose activity, negative = toxicity, actives largely listed as cytotoxic | 2% of 360,000 active | AID 686971;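 further: 0% = DMSO wells and -100% = cell-free medium wells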
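After a 2 h attachment period, IDH1KD HT-1080 cells took pin-transferred compound for 48 h at 37 °C; ATP-based luminescence after 10 min room-temperature reagent incubation reported viability.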
KB-3-1 cytotox: kills parental KB-3-1 adenocarcinoma cells; Potency, µM (titrated, usually from 46.1 µM), most hits filed as cytotoxic; KB-3-1 viability, CellTiter-Glo ATP luminescence, 72 h; 1.4% of 400,000 active; further: on the % scale 0 is the no-effect control and ±100 the full control effect; nearly all actives have a fitted effect of over 60% in size
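KB-3-1 parental drug-naive adenocarcinoma cells in DMEM/10% FBS, incubated 72 h at 37 C with pin-transferred compounds across a concentration series. Viability by CellTiter-Glo luminescence; concentration-response curves fitted after normalization.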
HT1080NT lethal: kills 2HG-producing HT-1080-NT fibrosarcoma cells. HT-1080-NT fibrosarcoma viability, CellTiter-Glo ATP luminescence, 48 h. Potency, µM (doses to about 46.1 µM), without a hit: at the top dose activity, negative = less viability, usual class: cytotoxic. 1.6% of 360,000 active;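 further: NT is the 2HG producing partner of a matched IDH1 knockdown line; 0% = DMSO-treated cells and -100% = media-only wells without cells; nearly all actives have a fitted effect of over 55% in size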
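Read-out is CellTiter-Glo luminescence after 10 minutes at room temperature, following 48 hours' compound treatment of HT-1080-NT cells (750 cells/well, RPMI, 5% FBS, 37 degrees C).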
KB-V1 cytotox: kills drug-selected multidrug resistant KB-V1 cells | KB-V1 MDR cells viability, CellTiter-Glo, 72 h | Potency, µM (top dose mostly 46.1 µM), hits mostly cytotoxic | 3.4% of 400,000 active | AID 1347076; further: on the % scale 0 is the no-effect control and ±100 the full control effect; nearly all actives have a fitted effect of over 60% in size
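Cytotoxicity via CellTiter-Glo luminescence after 72 h compound exposure at 37 degrees C. Cells: drug-selected KB-V1 line, DMEM phenol-red free plus 10% FBS. Compounds tested at multiple concentrations; normalized data fitted to concentration-effect curves.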
Numbers without * were called inactive; [ ] = another dose, or the depositor's remark. The call rests on the fitted dose curve; in most records, active means well fitted curve in the direction sought with a large enough effect; inconclusive means small, poorly fitted or top-dose-only effect, or another doubt; inactive means no such curve, though single readings can be large; an effect the other way counts as inactive or inconclusive. Potency means the concentration at half of the fitted maximal effect.

How did Cc1ccc(NC(=O)CSc2nn(-c3ccccc3)c(=S)s2)cc1S(=O)(=O)N(C)C do in these assays?
MCF10A rerep: 15%; SW480 rereplic: -3%; HT1080 IDH1KD tx: inconclusive; KB-3-1 cytotox: inconclusive; HT1080NT lethal: -15%; KB-V1 cytotox: 6.5µM*

What do the screens show for `CCN(CC)c1ccc(CN(C(=O)c2cc(=O)c3ccccc3o2)C2CCS(=O)(=O)C2)cc1` (stereo not drawn)?
KB-3-1 cytotox: inactive; KB-V1 cytotox: inactive

Results for O=C(NC(NC(=S)Nc1ccccc1C(=O)O)C(Cl)(Cl)Cl)c1cccc([N+](=O)[O-])c1 (stereo not drawn) ?
MCF10A rerep: 13%; SW480 rereplic: 4%; HT1080 IDH1KD tx: 9%; KB-3-1 cytotox: inactive; HT1080NT lethal: 0%; KB-V1 cytotox: inactive

Results for O=c1[nH]c2cc3c(cc2cc1CN(Cc1nnnn1C1CCCC1)C1CCCC1)OCCO3 ?
MCF10A rerep: -6%; SW480 rereplic: -3%; HT1080 IDH1KD tx: -26%; KB-3-1 cytotox: 23µM*; HT1080NT lethal: 1%; KB-V1 cytotox: inactive

What do the screens show for `O=C(/C=C/c1ccc2c(c1)OCO2)Nc1nncs1`?
MCF10A rerep: inconclusive; SW480 rereplic: -14%; HT1080 IDH1KD tx: 1µM*; KB-3-1 cytotox: 5.8µM*; HT1080NT lethal: inconclusive; KB-V1 cytotox: inactive

Results for c1ccc(N(c2ccccc2)c2nc(-n3ccnc3)nc(-n3ccnc3)n2)cc1 ?
MCF10A rerep: 20µM*; SW480 rereplic: 14%; HT1080 IDH1KD tx: inconclusive; KB-3-1 cytotox: inactive; HT1080NT lethal: -16%; KB-V1 cytotox: inconclusive

How did COc1cc(C(=O)Nc2ccc(C)cn2)c([N+](=O)[O-])cc1OC do in these assays?
MCF10A rerep: 1%; SW480 rereplic: -9%; HT1080 IDH1KD tx: 8%; KB-3-1 cytotox: inactive; HT1080NT lethal: 0%; KB-V1 cytotox: inactive

How did Cc1cccc(CNC(=O)C2CCN(S(=O)(=O)c3cccc4nonc34)CC2)c1 do in these assays?
KB-3-1 cytotox: inactive; KB-V1 cytotox: inactive

Results for COc1cc(C(=O)NCCC(C)C)ccc1OCc1ccc(Cl)cc1Cl ?
MCF10A rerep: inconclusive; SW480 rereplic: -2%; HT1080 IDH1KD tx: -6%; KB-3-1 cytotox: inconclusive; HT1080NT lethal: -6%; KB-V1 cytotox: 15µM*

How did O=C(COc1ccccc1-c1nc(-c2ccccc2)no1)Nc1ccccc1[N+](=O)[O-] do in these assays?
KB-3-1 cytotox: inactive; KB-V1 cytotox: inactive

How did Cc1ccc(Cn2c(-n3nc(C)cc3C)nc3c2c(=O)[nH]c(=O)n3C)cc1 do in these assays?
MCF10A rerep: 0%; SW480 rereplic: -1%; HT1080 IDH1KD tx: 5%; KB-3-1 cytotox: inactive; HT1080NT lethal: 8%; KB-V1 cytotox: inactive

What do the screens show for `Cn1cc(C(=O)c2ccc(Cl)cc2Cl)cc1C(=O)N/N=C(\N)COc1ccc(Cl)cc1Cl`?
MCF10A rerep: inconclusive; SW480 rereplic: 9.2µM*; HT1080 IDH1KD tx: inconclusive; KB-3-1 cytotox: 18µM*; HT1080NT lethal: inconclusive; KB-V1 cytotox: inconclusive

How did CC(=O)Nc1ccc(Oc2sc(C(=O)c3ccccc3)c(N)c2C#N)cc1 do in these assays?
MCF10A rerep: 21µM*; SW480 rereplic: inconclusive; HT1080 IDH1KD tx: 16µM*; KB-3-1 cytotox: inactive; HT1080NT lethal: inconclusive; KB-V1 cytotox: inactive

Results for Cc1cc(C(=O)COC(=O)c2ccc[nH]c2=O)c(C)n1-c1ccccc1 ?
MCF10A rerep: -2%; SW480 rereplic: -38%; HT1080 IDH1KD tx: -1%; KB-3-1 cytotox: inactive; HT1080NT lethal: 0%; KB-V1 cytotox: 18µM*

What do the screens show for `O=C(Nc1ccc(F)cc1)N[C@@H]1CC[C@@H](CCn2cc(-c3ccc(F)cc3)nn2)O[C@@H]1CO`?
HT1080 IDH1KD tx: 16%; KB-3-1 cytotox: inactive; HT1080NT lethal: 10%; KB-V1 cytotox: inactive

What do the screens show for `CC(=O)Nc1nc(-c2ccc3c(c2)CCN3S(C)(=O)=O)cs1`?
MCF10A rerep: -46%; SW480 rereplic: inconclusive; HT1080 IDH1KD tx: -3%; KB-3-1 cytotox: inactive; HT1080NT lethal: -1%; KB-V1 cytotox: inactive

What do the screens show for `CCn1cc(Cl)c(C(=O)N2N=C3/C(=C/c4cccs4)CCCC3C2c2cccs2)n1` (stereo not drawn)?
MCF10A rerep: 23%; SW480 rereplic: 18µM*; HT1080 IDH1KD tx: -29%; KB-3-1 cytotox: inconclusive; HT1080NT lethal: inconclusive; KB-V1 cytotox: 21µM*

How did CN1CC2=Cc3ccccc3OC23Oc2ccccc2C=C3C1 do in these assays?
MCF10A rerep: inconclusive; SW480 rereplic: inconclusive; HT1080 IDH1KD tx: inconclusive; KB-3-1 cytotox: inconclusive; HT1080NT lethal: 16µM*; KB-V1 cytotox: inconclusive

Results for CC(=O)Nc1cc2ccccc2oc1=O ?
MCF10A rerep: -5%; SW480 rereplic: -1%; HT1080 IDH1KD tx: 16%; KB-3-1 cytotox: inactive; HT1080NT lethal: 18%; KB-V1 cytotox: inactive

Results for Nn1cc(-c2ccccc2)nc1SCC(=O)NCC(F)(F)F ?
MCF10A rerep: 8%; SW480 rereplic: -19%; HT1080 IDH1KD tx: 3%; KB-3-1 cytotox: inactive; HT1080NT lethal: -1%; KB-V1 cytotox: inactive

What do the screens show for `COc1ccc2nccc(/C=C/c3ccc(N(C)C)cc3)c2c1`?
KB-3-1 cytotox: inactive; KB-V1 cytotox: inactive

Results for Cc1ccc(-c2nnc(N3CCC(C)CC3)c3ccccc23)cc1C ?
MCF10A rerep: inconclusive; SW480 rereplic: 11%; HT1080 IDH1KD tx: 29µM*; KB-3-1 cytotox: inactive; HT1080NT lethal: inconclusive; KB-V1 cytotox: inconclusive

How did Cc1ccc(C(=O)Nc2ccc(N3CCN(S(C)(=O)=O)CC3)cc2)cc1 do in these assays?
MCF10A rerep: -2%; SW480 rereplic: -9%; HT1080 IDH1KD tx: 14%; KB-3-1 cytotox: inactive; HT1080NT lethal: 2%; KB-V1 cytotox: inactive

What do the screens show for `CN1CCN(c2ccc(Cl)cc2NC(=O)/C=C/c2cccc(F)c2)CC1`?
MCF10A rerep: 11%; SW480 rereplic: inconclusive; HT1080 IDH1KD tx: 21µM*; KB-3-1 cytotox: inconclusive; HT1080NT lethal: 12µM*; KB-V1 cytotox: inactive

Results for C=CCn1c(=S)[nH]c2sc3c(c2c1=O)CCC3 ?
MCF10A rerep: 13%; SW480 rereplic: -5%; HT1080 IDH1KD tx: inconclusive; KB-3-1 cytotox: inactive; HT1080NT lethal: 7.1µM*; KB-V1 cytotox: inactive

How did CC(C)Oc1ccc(CNC(=O)c2ccccc2NC(=O)c2nsc3ccccc23)cc1 do in these assays?
KB-3-1 cytotox: inactive; KB-V1 cytotox: inactive
